Laboratory results from the supplement of paper PMC10037445.
Whole data set: some 2,900 compounds, median “NF-kB SEAP reporter activity, fold change vs agonist alone” near 0.99, cut for the highest 2% near 2.6. What follows is part of a selection rich in the highest values, with near analogues and random picks from the rest.

Tests used:
RAW-Dual [1] = assay: NF-kB SEAP reporter activity, fold change vs agonist alone; cytotoxicity flag (confluency mask): not cytotoxic; higher = enhanced NF-kB activity
How it was run: (§1)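 Cytotoxic wells were those whose IncuCyte confluency was below 70% of agonist controls in both mask sets. The cells were RAW-Dual macrophages at 50,000 cells/well in DMEM on 384-well plates, dosed with 50 nL of library stock by pin tool, stimulated with a PRR agonist 1 h later, and kept at 37 °C, 5% CO2 for 20 hours. IRF and NF-κB reporter activity, as fold change over agonist-alone wells, came from supernatant read by QuantiLuc luminescence and QuantiBlue absorbance, respectively.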

RAW-Dual [2] = assay: NF-kB SEAP reporter activity, fold change vs agonist alone; higher = enhanced NF-kB activity
How it was run: as §1

RAW-Dual [3] = assay: NF-kB SEAP reporter activity, fold change vs agonist alone; cytotoxicity flag (confluency mask): cytotoxic (confluency <70% of control); higher = enhanced NF-kB activity
How it was run: as §1

[4] = agonist: ODN 1826 (TLR9) 0.5 ug/mL
[5] = agonist: Pam2CSK4 (TLR2/6) 0.1 ug/mL
[6] = agonist: Pam3CSK4 (TLR2/1) 0.1 ug/mL
[7] = library stock concentration (final ~1000-fold dilution): 10 mM, cytotoxicity flag (confluency mask): not cytotoxic, agonist: Imiquimod (TLR7) […]
[8] = library stock concentration (final ~1000-fold dilution): 10 mM, cytotoxicity flag (confluency mask): not cytotoxic, agonist: MPLA (TLR4) […]

SMILES: CCCS(=O)(=O)NC1CC(N(C)c2ncnc3[nH]ccc23)C1 (configuration not stated) (library stock concentration (final ~1000-fold dilution): 10 mM)
- NF-kB SEAP reporter activity (RAW-Dual [1]; agonist: LPS (TLR4) 0.1 ug/mL): 0.584
- NF-kB SEAP reporter activity (RAW-Dual [1]; [4]): 0.746
- NF-kB SEAP reporter activity (RAW-Dual [1]; [5]): 0.786
- NF-kB SEAP reporter activity (RAW-Dual [1]; [6]): 0.875

SMILES: Cl.O=C1c2cccc3c2C(CCC3)CN1C1CN2CCC1CC2 (configuration not stated)
- NF-kB SEAP reporter activity (RAW-Dual [2]; library stock concentration (final ~1000-fold dilution): 10 mM water, cytotoxicity flag (confluency mask): not cytotoxic, agonist: Imiquimod (TLR7) […]): 0.577
- NF-kB SEAP reporter activity (RAW-Dual [2]; library stock concentration (final ~1000-fold dilution): 10 mM water, cytotoxicity flag (confluency mask): not cytotoxic, agonist: MPLA (TLR4) […]): 0.711

SMILES: Cl.O=C1c2cccc3c2C(CCC3)CN1C1CN2CCC1CC2 (configuration not stated) (library stock concentration (final ~1000-fold dilution): 10 mM water)
- NF-kB SEAP reporter activity (RAW-Dual [1]; agonist: LPS (TLR4) 0.1 ug/mL): 0.985
- NF-kB SEAP reporter activity (RAW-Dual [1]; [4]): 0.593
- NF-kB SEAP reporter activity (RAW-Dual [1]; [5]): 0.966
- NF-kB SEAP reporter activity (RAW-Dual [1]; [6]): 0.917

SMILES: CCN(CC)CCNC(=O)c1c(C)[nH]c(/C=C2\C(=O)Nc3ccc(F)cc32)c1C.O=C(O)CC(O)C(=O)O
- NF-kB SEAP reporter activity (RAW-Dual [2]; [7]): 0.892
- NF-kB SEAP reporter activity (RAW-Dual [2]; [8]): 0.292

SMILES: CCN(CC)CCNC(=O)c1c(C)[nH]c(/C=C2\C(=O)Nc3ccc(F)cc32)c1C.O=C(O)CC(O)C(=O)O (library stock concentration (final ~1000-fold dilution): 10 mM)
- NF-kB SEAP reporter activity (RAW-Dual [1]; agonist: LPS (TLR4) 0.1 ug/mL): 0.295
- NF-kB SEAP reporter activity (RAW-Dual [1]; [4]): 0.21
- NF-kB SEAP reporter activity (RAW-Dual [1]; [5]): 0.27
- NF-kB SEAP reporter activity (RAW-Dual [1]; [6]): 0.317

SMILES: Cc1nn(CC(F)(F)F)cc1Nc1ncc(Br)c(NCc2ccc(S(N)(=O)=O)cc2)n1
- NF-kB SEAP reporter activity (RAW-Dual [2]; [7]): 1.38
- NF-kB SEAP reporter activity (RAW-Dual [2]; [8]): 1.33

SMILES: Cc1nn(CC(F)(F)F)cc1Nc1ncc(Br)c(NCc2ccc(S(N)(=O)=O)cc2)n1 (library stock concentration (final ~1000-fold dilution): 10 mM)
- NF-kB SEAP reporter activity (RAW-Dual [1]; agonist: LPS (TLR4) 0.1 ug/mL): 0.744
- NF-kB SEAP reporter activity (RAW-Dual [1]; [4]): 1.28
- NF-kB SEAP reporter activity (RAW-Dual [1]; [5]): 1.17
- NF-kB SEAP reporter activity (RAW-Dual [1]; [6]): 1.54

SMILES: CSCC(N)C(=O)O (configuration not stated)
- NF-kB SEAP reporter activity (RAW-Dual [2]; [7]): 0.816
- NF-kB SEAP reporter activity (RAW-Dual [2]; [8]): 0.97

SMILES: O=C(/C=C/c1cccnc1)c1ccncc1 (library stock concentration (final ~1000-fold dilution): 10 mM)
- NF-kB SEAP reporter activity (RAW-Dual [1]; agonist: LPS (TLR4) 0.1 ug/mL): 1.03
- NF-kB SEAP reporter activity (RAW-Dual [1]; [4]): 0.938
- NF-kB SEAP reporter activity (RAW-Dual [1]; [5]): 1.21
- NF-kB SEAP reporter activity (RAW-Dual [1]; [6]): 1.05

SMILES: CSCC(N)C(=O)O (configuration not stated) (library stock concentration (final ~1000-fold dilution): 10 mM)
- NF-kB SEAP reporter activity (RAW-Dual [1]; agonist: LPS (TLR4) 0.1 ug/mL): 1.3
- NF-kB SEAP reporter activity (RAW-Dual [1]; [4]): 1.03
- NF-kB SEAP reporter activity (RAW-Dual [1]; [5]): 1.12
- NF-kB SEAP reporter activity (RAW-Dual [1]; [6]): 1.08

SMILES: COC1(c2sc3c(N4CCOCC4)nc(-c4cnc(N)nc4)nc3c2C)COC1 (library stock concentration (final ~1000-fold dilution): 10 mM)
- NF-kB SEAP reporter activity (RAW-Dual [1]; agonist: LPS (TLR4) 0.1 ug/mL): 1.46
- NF-kB SEAP reporter activity (RAW-Dual [1]; [4]): 0.707
- NF-kB SEAP reporter activity (RAW-Dual [1]; [5]): 0.459
- NF-kB SEAP reporter activity (RAW-Dual [1]; [6]): 0.608

SMILES: O=C1c2cccc3c2C(CCC3)CN1C1CN2CCC1CC2 (configuration not stated) (library stock concentration (final ~1000-fold dilution): 10 mM)
- NF-kB SEAP reporter activity (RAW-Dual [1]; agonist: LPS (TLR4) 0.1 ug/mL): 1.5
- NF-kB SEAP reporter activity (RAW-Dual [1]; [4]): 0.937
- NF-kB SEAP reporter activity (RAW-Dual [1]; [5]): 0.587
- NF-kB SEAP reporter activity (RAW-Dual [1]; [6]): 0.339

SMILES: Nc1ccc(F)cc1NC(=O)c1ccc(CNC(=O)/C=C/c2cccnc2)cc1
- NF-kB SEAP reporter activity (RAW-Dual [2]; [7]): 1.65
- NF-kB SEAP reporter activity (RAW-Dual [2]; [8]): 1.89

SMILES: O=C(/C=C/c1cccnc1)c1ccncc1
- NF-kB SEAP reporter activity (RAW-Dual [2]; [7]): 0.871
- NF-kB SEAP reporter activity (RAW-Dual [2]; [8]): 0.953

SMILES: O=C(/C=C/c1cccnc1)NCCCCC1CCN(C(=O)c2ccccc2)CC1
- NF-kB SEAP reporter activity (RAW-Dual [2]; [7]): 1.06
- NF-kB SEAP reporter activity (RAW-Dual [2]; [8]): 0.719

SMILES: COc1ccc(C2OCC3C(c4cc(OC)c(OC)c(OC)c4)OCC23)cc1OC (configuration not stated) (library stock concentration (final ~1000-fold dilution): 10 mM)
- NF-kB SEAP reporter activity (RAW-Dual [1]; agonist: LPS (TLR4) 0.1 ug/mL): 1.2
- NF-kB SEAP reporter activity (RAW-Dual [1]; [4]): 1
- NF-kB SEAP reporter activity (RAW-Dual [1]; [5]): 1.01
- NF-kB SEAP reporter activity (RAW-Dual [1]; [6]): 1.71

SMILES: Nc1ccc(F)cc1NC(=O)c1ccc(CNC(=O)/C=C/c2cccnc2)cc1 (library stock concentration (final ~1000-fold dilution): 10 mM)
- NF-kB SEAP reporter activity (RAW-Dual [1]; agonist: LPS (TLR4) 0.1 ug/mL): 3.7
- NF-kB SEAP reporter activity (RAW-Dual [1]; [4]): 3.18
- NF-kB SEAP reporter activity (RAW-Dual [1]; [5]): 0.749
- NF-kB SEAP reporter activity (RAW-Dual [1]; [6]): 1.53

SMILES: COc1ccc(C2OCC3C(c4cc(OC)c(OC)c(OC)c4)OCC23)cc1OC (configuration not stated)
- NF-kB SEAP reporter activity (RAW-Dual [2]; [7]): 0.813
- NF-kB SEAP reporter activity (RAW-Dual [2]; [8]): 1.03

SMILES: O=C1c2cccc3c2C(CCC3)CN1C1CN2CCC1CC2 (configuration not stated)
- NF-kB SEAP reporter activity (RAW-Dual [2]; [7]): 0.886
- NF-kB SEAP reporter activity (RAW-Dual [2]; [8]): 1.17

SMILES: COc1ccc(-c2nc(N3CCOCC3)c3sc(CN(C)c4ncc(C(=O)NO)cn4)cc3n2)cn1
- NF-kB SEAP reporter activity (RAW-Dual [2]; library stock concentration (final ~1000-fold dilution): 10 mM, cytotoxicity flag (confluency mask): cytotoxic (confluency <70% of control), agonist: Imiquimod (TLR7) […]): 2.88
- NF-kB SEAP reporter activity (RAW-Dual [2]; library stock concentration (final ~1000-fold dilution): 10 mM, cytotoxicity flag (confluency mask): cytotoxic (confluency <70% of control), agonist: MPLA (TLR4) […]): 2.66

SMILES: COc1ccc(-c2nc(N3CCOCC3)c3sc(CN(C)c4ncc(C(=O)NO)cn4)cc3n2)cn1 (library stock concentration (final ~1000-fold dilution): 10 mM)
- NF-kB SEAP reporter activity (RAW-Dual [3]; agonist: LPS (TLR4) 0.1 ug/mL): 4.34
- NF-kB SEAP reporter activity (RAW-Dual [3]; [4]): 2.1
- NF-kB SEAP reporter activity (RAW-Dual [3]; [5]): 1.3
- NF-kB SEAP reporter activity (RAW-Dual [3]; [6]): 1.6

SMILES: Cc1c(CN2CCN(C(=O)C(C)O)CC2)sc2c(N3CCOCC3)nc(-c3cnc(N)nc3)nc12 (configuration not stated)
- NF-kB SEAP reporter activity (RAW-Dual [2]; [7]): 1
- NF-kB SEAP reporter activity (RAW-Dual [2]; [8]): 1.08

SMILES: Cc1c(CN2CCN(C(=O)C(C)O)CC2)sc2c(N3CCOCC3)nc(-c3cnc(N)nc3)nc12 (configuration not stated) (library stock concentration (final ~1000-fold dilution): 10 mM)
- NF-kB SEAP reporter activity (RAW-Dual [1]; agonist: LPS (TLR4) 0.1 ug/mL): 1.32
- NF-kB SEAP reporter activity (RAW-Dual [1]; [4]): 0.763
- NF-kB SEAP reporter activity (RAW-Dual [1]; [5]): 0.412
- NF-kB SEAP reporter activity (RAW-Dual [1]; [6]): 0.661

SMILES: O=C(/C=C/c1cccnc1)NCCCCC1CCN(C(=O)c2ccccc2)CC1 (library stock concentration (final ~1000-fold dilution): 10 mM)
- NF-kB SEAP reporter activity (RAW-Dual [1]; agonist: LPS (TLR4) 0.1 ug/mL): 0.56
- NF-kB SEAP reporter activity (RAW-Dual [1]; [4]): 1.07
- NF-kB SEAP reporter activity (RAW-Dual [1]; [5]): 0.67
- NF-kB SEAP reporter activity (RAW-Dual [1]; [6]): 0.537

SMILES: COC1(c2sc3c(N4CCOCC4)nc(-c4cnc(N)nc4)nc3c2C)COC1
- NF-kB SEAP reporter activity (RAW-Dual [2]; [7]): 0.913
- NF-kB SEAP reporter activity (RAW-Dual [2]; [8]): 1.05

SMILES: CC(C)(CNC(=O)c1cccc(-c2noc(C(F)(F)F)n2)c1)c1coc(-c2ccccc2)n1
- NF-kB SEAP reporter activity (RAW-Dual [2]; [7]): 0.959
- NF-kB SEAP reporter activity (RAW-Dual [2]; [8]): 1.09

SMILES: CC(C)(CNC(=O)c1cccc(-c2noc(C(F)(F)F)n2)c1)c1coc(-c2ccccc2)n1 (library stock concentration (final ~1000-fold dilution): 10 mM)
- NF-kB SEAP reporter activity (RAW-Dual [1]; agonist: LPS (TLR4) 0.1 ug/mL): 1.03
- NF-kB SEAP reporter activity (RAW-Dual [1]; [4]): 1.03
- NF-kB SEAP reporter activity (RAW-Dual [1]; [5]): 0.625
- NF-kB SEAP reporter activity (RAW-Dual [1]; [6]): 0.745
